Shown is part of a subset that was picked to be rich in hits.
LASV entry inh: Lassa virus entry inhibition; Lassa virus pseudotype entry inhibition, cell reporter; Potency, µM (titrated, usually from 37.9 µM), for the others: top-dose activity change, negative = inhibition, most hits filed as inhibitors; hit rate 1.2% among 300,000; AID 540256; calls by dose curve; tested in HEK293 cells; further: potency means the concentration at half of the fitted maximal effect; on the % scale 0 is the no-effect control and ±100 the full control effect; nearly all actives have a fitted effect of over 50% in size
VACV Venus inh: vaccinia inhibition (Venus reporter); Potency, µM (doses to about 36.5 µM), for the others: top-dose activity change, negative = inhibition, actives largely listed as inhibitors; Vaccinia virus Venus reporter expression, fluorescence; hit rate 0.46% among 330,000; calls by dose curve; tested in A549 cells; further: potency means the concentration at half of the fitted maximal effect; on the % scale 0 is the no-effect control and ±100 the full control effect; nearly all actives have a fitted effect of over 30% in size
Cycloheximide cs: counter-screen hit for Shiga toxin inhibitors, cycloheximide. hit rate 12% among 300,000. AID 2314. cell reporter, cycloheximide protein synthesis inhibition counterscreen. max response, %; in the data active means max response mostly above about 13%, no sharp cut-off; inactive means mostly below about 14%; further: read at 38.3 µM for the half of the compounds with a filed dose; 0% is about no effect
Shiga toxin inh: blocks Shiga toxin action in Vero cells | inhibition, % at 38.7 µM | hit rate 9.2% among 290,000 | Vero cells, Shiga toxin protein synthesis inhibition reporter | AID 2315; in the data active means inhibition mostly above about 28%, no sharp cut-off; inactive means mostly below about 43%; further: 0% is about no effect
Vaccinia mCherry: inhibitors of vaccinia virus infection (mCherry reporter signal); Potency, µM (series often up to 36.5 µM), for the others: at the highest dose activity change, negative = inhibition, actives largely listed as inhibitors; AID 720579; Vaccinia virus mCherry reporter infection, fluorescence; hit rate 0.63% among 310,000; calls by dose curve; tested in A549 cells; further: potency means the concentration at half of the fitted maximal effect; on the % scale 0 is the no-effect control and ±100 the full control effect; nearly all actives have a fitted effect of over 35% in size
MARV entry inh: Marburg virus entry inhibition. Marburg virus pseudotyped entry inhibition, cell reporter. Potency, µM (top dose mostly 37.8 µM), for inactives: at the top dose activity change, negative = inhibition, actives largely listed as inhibitors. hit rate 1.8% among 300,000; calls by dose curve; tested in HEK293 cells; further: potency means the concentration at half of the fitted maximal effect; on the % scale 0 is the no-effect control and ±100 the full control effect
Numbers without * were called inactive; i = inactive; ? = inconclusive; . = no result given; [ ] = remark or other dose.

SMILES | LASV entry inh | VACV Venus inh | Cycloheximide cs | Shiga toxin inh | Vaccinia mCherry | MARV entry inh
c1ccc(-c2c(-c3ccccc3)n(Cc3ccco3)c3ncnc(NCCCn4ccnc4)c23)cc1 | ? | 12.6µM* | -3.7 | -15.3 | ? | ?
C#CCOCCOCCOCCNc1nc(N2CCN(C(=O)CCCCCCCCCCNC(=O)[C@H](CCCCN)n3cc(C[C@@H](C)CC)nn3)CC2)nc(N2CCN(C(=O)CCCCCCCCCCNC(=O)[C@@H]([C@H](C)O)n3cc(C)nn3)CC2)n1 | . | 7.94µM* | . | . | 11.2µM* | .
Cc1ccc(/C=N/NC(=O)c2ccncc2)cc1 | 1.7%[46.1 µM] | -13.1% | 22.4* | 46.9 | -6.0% | 10.8%[46.1 µM]
CC(CN(C)C)C(C)(O)Cc1ccc(Cl)cc1 (stereo unspecified) | . | . | 5.0 | -18.5 | . | .
CN(CC1COCCO1)C(=O)c1cnn(-c2nccc(-c3ccccc3C(F)(F)F)n2)c1C1CC1 (stereo unspecified) | . | 1.0% | . | . | -12.6% | .
CCOC(=O)c1c(C)[nH]c(C)c1C(=O)COC(=O)c1ccccc1O | -2.2% | -5.5% | -0.9 | -17.3 | i | 22.2%
Fc1cccc2sc(N3CCCCC3)nc12 | . | . | 53.8* | 56.7* | . | .
O=[N+]([O-])c1cccc(/C=N/Nc2nccnc2Cl)c1 | 12.1% | -17.6% | 42.1* | 76.7* | i | 13.1%
O=C(COC(=O)C1CCCCC1)Nc1cc([N+](=O)[O-])ccc1F | . | . | -2.7 | -13.4 | . | .
Cc1ccc(C(=O)NC2CCCCCC2)o1 | -11.2% | . | 20.5* | 39.8* | . | -4.4%
S=C(NCc1ccccn1)Nc1ccc(Br)cc1Cl | 6.9% | -4.0% | 18.3* | 44.2* | 0.9% | 1.4%[46.1 µM]
CCc1nc2c(OCC(=O)N3CCOCC3)cccn2c1N(C)C(=O)COc1ccccc1 | . | -8.5% | . | . | 7.0% | .
NC(=S)NN=C1CCCCCCCCC1 | -0.8% | ? | . | . | 20µM* | -12.1%
CCN(CC)c1ccc(-c2nnc(SCC(=O)Nc3ccccc3C#N)n2-c2ccccc2)cc1 | 11.2µM* | ? | -4.3 | -9.6 | . | ?
COc1cc(/C=N/NC(=O)CC2(C)OCCCO2)ccc1OCc1ccccc1 | 8.1% | 3.3% | 23.0* | 8.6 | -12.0% | 33.0%
CCC(C)(C)c1nnc(NC(=O)c2cccc([N+](=O)[O-])c2)s1 | -16.0% | -4.6% | 13.9* | 75.6* | -7.3% | ?
O=C(NCc1ccco1)c1c(Cl)cccc1Cl | . | -5.2% | . | . | -9.8% | .
CS(=O)c1ccc(-n2c(=O)n(Cc3ccccc3)c(=O)c3[nH]cnc32)cc1 (stereo unspecified) | 21.5%[46.1 µM] | -0.2% | -2.8 | -10.4 | -26.9% | 18.4%[46.1 µM]
O=C(Nc1nc2ccccc2n1Cc1ccccc1)c1ccco1 | -21.6% | -1.3% | 25.7* | 27.5 | . | ?
Clc1ccc(-c2csc(-c3nc(-c4ccc(Br)s4)cs3)n2)cc1 | -17.2%[46.1 µM] | -7.5% | . | . | -4.3% | 6.5%[46.1 µM]
Cc1ccc(OCc2ccc([N+](=O)[O-])cc2)c([N+](=O)[O-])n1 | . | . | -1.5 | -11.4 | . | .
Cc1cc(/C=C/c2ccnc3ccccc23)ccc1N(C)C | . | -15.8% | . | . | -4.4% | .
Clc1ccc(Nc2ccccc2)nn1 | 4.4%[46.1 µM] | -3.0% | 2.6 | -8.2 | -5.6% | 1.1%[46.1 µM]
COCCCNC(=O)c1cnn(-c2ncc3c(n2)-c2ccccc2CCC3)c1C | . | -11.3% | . | . | -10.1% | .
Cc1ccccc1Oc1ncnc2oc(-c3ccccc3)cc12 | -7.0% | -15.9% | -1.9 | 11.0 | . | 10.6%
SMILES | LASV entry inh | VACV Venus inh | Cycloheximide cs | Shiga toxin inh | Vaccinia mCherry | MARV entry inh
O=C1CC(c2nc(-c3ccccc3)no2)CN1c1ccc2c(c1)OCCO2 (stereo unspecified) | 23.8%[46.1 µM] | 5.1% | . | . | 0.9% | .
COc1ccc(CCNC(=O)c2cc(C(=O)c3cc(C)ccc3O)cn(CCc3ccc(OC)cc3)c2=O)cc1 | 2.82µM* | -11.9% | -0.4 | 12.9 | -23.7% | ?
CCCc1[nH]nc2c1[C@@H](c1cccc(OC)c1)C(C#N)=C(N)O2 | . | . | . | . | . | 4.4%
COc1ccccc1/C=C/c1cncc(/C=C/c2ccccc2OC)c1 | . | -21.7% | . | . | ? | .
CC(C)N(Cc1ccccc1)C(=O)Cn1ncc2c3ccccc3n(Cc3ccccc3)c2c1=O | -24.1%[46.1 µM] | -17.1% | . | . | -14.6% | -9.3%[46.1 µM]
CCc1ccc(OCC2c3cc(OC)c(OC)cc3CCN2C(=O)Cc2ccc(OC)c(OC)c2)cc1 (stereo unspecified) | ? | ? | . | . | 35.5µM* | .
O=C1Nc2ccccc2/C1=C/c1ccc([N+](=O)[O-])cc1 | ? | -14.9% | 11.6 | 29.5 | i | -0.4%[46.1 µM]
CCCCN(Cc1ccccc1)S(=O)(=O)c1cc(Br)cc2c1N(C(=O)C1CC1)CC2 | 1.8%[46.1 µM] | -8.5% | . | . | -12.8% | -28.2%[46.1 µM]
CCN(C(=O)COC(=O)[C@H](C)N=C1NS(=O)(=O)c2ccccc21)C1CCS(=O)(=O)C1 (stereo partly specified) | 6.8% | -4.7% | . | . | -13.4% | 7.5%
CC(C)CCNC(=O)c1ccc(Cn2c(=O)c3cccn3c3cccnc32)cc1 | -26.0%[46.1 µM] | -17.7% | . | . | -11.6% | .
CC(=O)Nc1cc(C(=O)NCc2ccc(F)cc2)ccc1Sc1ccc(C)cc1 | 2.2%[46.1 µM] | -15.0% | . | . | -9.6% | .
CCOC(=O)c1ccc2[nH]c3c(c2c1)CCCC3O (stereo unspecified) | -23.1% | -8.1% | 23.9* | 35.0 | -7.7% | 22.7%[46.1 µM]
C=Cc1cccc(NC(=O)COc2ccccc2)c1 | 8.3% | -4.8% | 34.7* | 41.1 | . | 17.5%
COc1ccc(CNC(=O)Cn2ncn3cccc3c2=O)cc1 | . | . | 25.9* | 29.6 | . | .
Cn1c(=O)c2c(nc(CN3CCN(c4ccc(F)cc4)CC3)n2Cc2ccccc2F)n(C)c1=O | -23.5% | . | -4.8 | 32.9 | . | 16.4µM*
CC(C)CCCCCCCCCCCCC(=O)NCC(=O)NC1C(O)C(O)C(Nc2ncnc3nc[nH]c23)OC1C(O)CO (stereo unspecified) | ? | 11.2µM* | . | . | 39.8µM* | ?
Cc1ccc(CCNC(=O)c2ccc3c(c2)N(Cc2ccccc2F)C(=O)c2ccccc2S3=O)cc1 (stereo unspecified) | 6.3%[46.1 µM] | -16.5% | . | . | -12.5% | 18.7%[46.1 µM]
COc1cc2cc(CN(Cc3cccs3)C(=S)Nc3ccc(C)cc3)c(=O)[nH]c2cc1OC | 4.61µM* | -29.4% | 1.4 | 7.7 | -3.8% | ?
Cc1ccc(CNC(=O)CNS(=O)(=O)c2ccc(Br)s2)cc1 | -7.7% | -9.6% | 3.1 | -13.6 | i | -23.2%[46.1 µM]
CCC(C)C(=O)Nc1cccc(SC)c1 (stereo unspecified) | . | . | 16.4* | 56.1 | . | .
Cc1ccc(NC(=O)CSc2nc(-c3ccccc3Cl)nc3cc(=O)[nH]n23)c(C)c1 | 4.0%[46.1 µM] | -15.6% | . | . | -7.6% | .
O=C(/C=C/Nc1ccc(S(=O)(=O)Nc2cnc3ccccc3n2)cc1)c1ccccc1 | -9.3% | -15.8% | 28.2* | 60.7 | -11.5% | -27.5%[46.1 µM]
CN1CCN(C(=O)c2ccccc2NC(=O)c2sc3ccccc3c2Cl)CC1 | ? | -7.9% | 1.9 | -9.3 | -0.5% | -2.9%
OC[C@@H]1CN(Cc2ccncc2)C[C@H](n2cnc3c(NCc4ccco4)ncnc32)O1 | . | 14.5% | . | . | 3.3% | .
CCOC(=O)C1=C(CN2CCC(C)CC2)NC(=O)NC1c1ccc(F)cc1 (stereo unspecified) | -9.5%[46.1 µM] | 3.5% | . | . | 4.6% | .
CC(C)(C)SCCNC(=O)COc1ccc(Cl)cc1 | 0.0% | 1.4% | 11.0* | -5.6 | i | 1.6%
Cc1ccc(CN(C(=O)c2ccccc2F)c2ccccn2)o1 | 0.7%[46.1 µM] | 14.6% | . | . | -0.3% | -15.1%[46.1 µM]

High-throughput results (PubChem)
